Compound activity (PubChem)
Sampled rows, rich in hits. Any-hit rate of the full collection: about 1.7%.
HEK293 tox: cytotoxicity in counter-screen for GLP-1R inverse agonists; Potency, µM (series often up to 38.3 µM), most hits filed as inhibitors; HEK293 cAMP-luciferase reporter cells, luminescence, 24 h; AID 624418; 0.13% of 410,000 active;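 also: loss of luciferase light is scored as toxicity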
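Step one: seed cells (200 cells/uL, DMEM with 10% Nu serum, 1% pen-strep). Step two: 12-hour incubation at 37 deg C. Step three: pin 23 nL compound, incubate 24 hr. Step four: add luciferase reagent, read luminescence 12 min later.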
GLP-1R agonist: agonists of human GLP-1 receptor; 0.007% of 380,000 active; Potency, µM (top dose mostly 45.6 µM), actives largely listed as activators; HEK293 GLP-1R CRE-luciferase, luminescence, 4-6 h; cells express a hypersensitive GLP-1R form; AID 624172; P43220
PTHR1 agonist: PTHR1 (human) receptor agonism; Q03431; 0.075% of 410,000 active; Potency, µM (doses to about 115 µM), most hits filed as activators; HEK293 GP2 PTHR1 cells, GloSensor cAMP luminescence, 1 h; also: nearly all actives have a fitted effect of over 55% in size
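HEK-293-derived GP2 cells expressing PTHR1 and a GloSensor cAMP reporter, 3,000/well, plated overnight, given luciferin plus IBMX (each 0.5 mM as added) for 1 h at 37 °C, then compound for 1 h at 37 °C. Luminescence was read after 15 min at room temperature.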
GLP1R inv ag: acts as inverse agonist at human GLP-1 receptor; P43220; HEK293 GLP-1R CRE-luciferase, luminescence, 24 h; GLP-1R form is constitutively active; Potency, µM (series often up to 38.3 µM), actives largely listed as inhibitors; 1.6% of 410,000 active; AID 624417; also: nearly all actives have a fitted effect of over 55% in size
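HEK293 cells stably co-expressing a cAMP-responsive luciferase reporter and constitutively active GLP-1R were seeded, incubated 12 h, then exposed to compounds for 24 h at 37 C. Luminescence was read 12 min after detection reagent; inverse agonists lower signal.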
Each line names hits and unclear results; the compound was inactive in the other large screens. Calls follow the shape of the dose curve; as a rule, active = well fitted curve in the direction sought with a large enough effect; inconclusive = small, poorly fitted or top-dose-only effect, or another doubt; inactive = no such curve, though single readings can be large; an effect the other way counts as inactive or inconclusive.

O=C(CSCc1ccc(F)cc1)N1CCc2c([nH]c3ccccc23)C1c1ccccc1 (centres undefined)	GLP1R inv ag 7.9µM (no result: GLP-1R agonist)
c1ccc(OCCNc2nc(NCC3CC3)nc3ccsc23)cc1	GLP1R inv ag 8.9µM
COc1cccc(C(=O)c2cn(CC(=O)NCc3ccccc3)c3nc(C)ccc3c2=O)c1	none (no result: GLP-1R agonist)
CCSc1nnc(NC(=O)NC(C)(C(F)(F)F)C(F)(F)F)s1	GLP1R inv ag 10µM
Cc1cc(C)c(OCCCNCc2ccccc2)c(Br)c1	HEK293 tox inconclusive, GLP1R inv ag inconclusive
S=C(NCCC(c1ccccc1)c1ccccc1)Nc1cccc(Cl)c1	HEK293 tox inconclusive, GLP1R inv ag 11µM
O=C1CN(C(=O)c2ccc(Br)o2)C(c2ccccc2)c2cc(Br)ccc2N1 (centres undefined)	GLP1R inv ag 7.1µM
CCCN1C(=O)CN(C2CCCCCC2)C(=O)C1c1ccc(OCC)c(OC)c1 (centres undefined)	PTHR1 agonist inconclusive (no result: GLP-1R agonist)
O=S(=O)(c1ccc2[nH]c3c(c2c1)CCCC3)N1CCN(c2cccc(C(F)(F)F)c2)CC1	GLP1R inv ag 10µM (no result: GLP-1R agonist)
COCCNC(=S)N/N=C(\C)c1ccc(O)cc1	HEK293 tox inconclusive
O=S(=O)(NCC(c1ccco1)S(=O)(=O)c1ccccc1)c1cc(F)ccc1F (centres undefined)	none (no result: GLP-1R agonist)
CCOC(=O)C1(Cc2cccc(OC)c2)CCN(Cc2cccc3c2OCO3)CC1	GLP1R inv ag 10µM
Cc1ccc(SCc2c(C(=O)N/N=C/c3ccc4c(c3)OCO4)nnn2-c2nonc2N)cc1	none
C/C=C/c1ccc(OCC(O)CN2CCCCC2CC)c(OC)c1 (centres undefined)	GLP1R inv ag 13µM
CCOC(=O)CSc1nc2sc3c(c2c(=O)n1Cc1ccccc1)CC(C)CC3 (centres undefined)	none (no result: GLP-1R agonist)
CN(CCCNC(=O)C1CCC(CNS(=O)(=O)c2ccccc2)CC1)Cc1ccccc1 (centres undefined)	GLP1R inv ag 3.55µM
CCN(CC)c1ccc(C(=C2C=CC(=[N+](CC)CC)C=C2)c2ccccc2)cc1	HEK293 tox 5µM, GLP1R inv ag inconclusive
CCN(CC)c1ccc(NC(=O)CN2CCN(CC(=O)Nc3ccc(F)cc3)CC2)cc1	GLP1R inv ag 12.6µM
CC1CCc2[nH]c3ccc(C(=O)N4CCCC(C(F)(F)F)C4)cc3c2C1 (centres undefined)	GLP1R inv ag 10µM
CN(CCC#N)c1ccc(/C=C(\C#N)c2ccccn2)cc1	GLP1R inv ag inconclusive
O=C(Cn1cnc2c(NCc3ccccc3)ncnc21)N1CCN(c2ccccn2)CC1	none
C[C@H](CO)N1C[C@H](C)[C@H](CN(C)Cc2ccccc2)Oc2ccc(NC(=O)Nc3ccc(F)cc3)cc2C1=O	GLP1R inv ag 11.2µM
CN(CCOc1ccc(Cl)cc1)C(=O)c1cccc(S(=O)(=O)N2CCN(c3ccc(F)cc3)CC2)c1	GLP1R inv ag 4µM
COc1cc(C(=O)Nc2ccc(-c3cc(C(F)(F)F)nn3-c3ccccc3)cc2)cc(OC)c1OC	GLP1R inv ag 7.9µM (no result: GLP-1R agonist)
CC(C)C(=O)OC/C(O)=C(\C#N)c1nc2ccccc2[nH]1	HEK293 tox inconclusive, GLP1R inv ag inconclusive
COc1ccc(-c2n(CC(=O)OC3CC(C)CCC3C(C)C)c3ccccc3[n+]2C)cc1 (centres undefined)	HEK293 tox inconclusive, GLP1R inv ag 7.1µM
COc1ccc(NC(=O)c2cc3c(s2)-c2c(C)cccc2OC3)c(OC)c1	none (no result: GLP-1R agonist)
CN(CCC#N)c1ccc(C=C(C#N)c2ccc(Br)cc2)cc1	HEK293 tox inconclusive, GLP1R inv ag 10µM
O=C(CSc1nnc(Cc2cccs2)n1CCc1ccccc1)N1CCCc2ccccc21	GLP1R inv ag 10µM
COc1cc(NC(=O)CC2C(=O)N(c3ccc(Cl)cc3)C(=O)N2Cc2cccs2)cc(OC)c1 (centres undefined)	GLP1R inv ag inconclusive (no result: GLP-1R agonist)
O=C1c2ccccc2C(=O)N1CC(=O)N1c2ccccc2CCc2ccccc21	none
CCC1Oc2ccccc2N(CC(=O)NCc2ccccc2)C1=O (centres undefined)	none (no result: GLP-1R agonist)
CN(C)c1ccc(C(=O)NCc2ccc3c(c2)CCN3C(=O)c2ccccc2)cc1	none (no result: GLP-1R agonist)
COc1cc(NS(=O)(=O)c2ccc(-c3cc(C)no3)cc2)cc(OC)c1	HEK293 tox inconclusive, GLP1R inv ag inconclusive (no result: GLP-1R agonist)
O=C(C[C@H]1C[C@H](C(=O)N2CCCCC2)[C@@]2(CCc3ccccc3)c3[nH]c4cc(-c5ccco5)ccc4c3CCN2C1=O)NCc1ccco1	GLP1R inv ag 8.9µM
